SARS PLpro yeast-1: blocks SARS-CoV papain-like protease in a yeast assay. S. cerevisiae expressing SARS-CoV PLpro, growth rescue. Potency, µM (doses to about 32.9 µM), for inactives: at the top dose activity, positive = growth rescue, actives largely listed as activators. 330,000 tested, 0.19% active; calls by dose curve; also: potency is read from the fitted curve at half-maximal effect; 0% is about no effect; nearly all actives have a fitted effect of over 55% in size
Tb PYK inh: inhibitors of Trypanosoma brucei pyruvate kinase | Q57TT1 | TbPYK enzyme, Kinase-Glo Plus ATP luminescence, 45 min | Potency, µM (doses to about 76.8 µM), without a hit: at the top dose activity, negative = inhibition, most hits filed as inhibitors | 410,000 tested, 0.12% active | AID 624173; also: potency is read from the fitted curve at half-maximal effect; % is scaled to controls: 0 for no effect and ±100 for the full control effect; nearly all actives have a fitted effect of over 50% in size
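Activity of T. brucei pyruvate kinase was followed by Kinase-Glo Plus luminescence after the enzyme reacted 45 min at room temperature with 130 uM ADP (final) and substrate. Test compounds were added before ADP at multiple concentrations.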
Sm TGR block: blocks Schistosoma mansoni thioredoxin glutathione reductase. purified TGR, DTNB reduction, TNB absorbance 405 nm. Potency, µM (titrated, usually from 114 µM), for inactives: at the top dose activity change, negative = inhibition, most hits filed as inhibitors. 360,000 tested, 3% active; also: potency is read from the fitted curve at half-maximal effect; % is scaled to controls: 0 for no effect and ±100 for the full control effect; nearly all actives have a fitted effect of over 60% in size
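TGR 20 nM + NADPH 100 uM (dispensed conc.), cpd preinc 15 min RT; start with NADPH (500 uM addition) then DTNB (15 mM addition). Kinetic TNB absorbance, 405 nm filter. Four-parameter Hill fit across titration.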
NS1 inh: inhibitors of influenza NS1 protein function. Potency, µM (top dose mostly 46.1 µM), for inactives: at the highest dose activity, positive = more growth. 270,000 tested, 0.4% active. AID 2326; calls by dose curve; also: potency is read from the fitted curve at half-maximal effect; actives are rising curves; nearly all actives have a fitted effect of over 50% in size
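OD600 was taken as the measure of yeast growth restored by compound in an NS1-expressing S. cerevisiae strain. Cells had been washed out of glucose medium and diluted 1:100 into galactose -URA medium, pH 6.0.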
LmPK inh: inhibitors of Leishmania mexicana pyruvate kinase; Q27686; purified LmPK, Kinase-Glo ATP luminescence, 1 h; Potency, µM (series often up to 57.5 µM), without a hit: at the top dose activity change, negative = inhibition, actives largely listed as inhibitors; 290,000 tested, 0.37% active; AID 1721; also: potency is read from the fitted curve at half-maximal effect; % is scaled to controls: 0 for no effect and ±100 for the full control effect
Target sequence (Q27686 whole entry, looked up): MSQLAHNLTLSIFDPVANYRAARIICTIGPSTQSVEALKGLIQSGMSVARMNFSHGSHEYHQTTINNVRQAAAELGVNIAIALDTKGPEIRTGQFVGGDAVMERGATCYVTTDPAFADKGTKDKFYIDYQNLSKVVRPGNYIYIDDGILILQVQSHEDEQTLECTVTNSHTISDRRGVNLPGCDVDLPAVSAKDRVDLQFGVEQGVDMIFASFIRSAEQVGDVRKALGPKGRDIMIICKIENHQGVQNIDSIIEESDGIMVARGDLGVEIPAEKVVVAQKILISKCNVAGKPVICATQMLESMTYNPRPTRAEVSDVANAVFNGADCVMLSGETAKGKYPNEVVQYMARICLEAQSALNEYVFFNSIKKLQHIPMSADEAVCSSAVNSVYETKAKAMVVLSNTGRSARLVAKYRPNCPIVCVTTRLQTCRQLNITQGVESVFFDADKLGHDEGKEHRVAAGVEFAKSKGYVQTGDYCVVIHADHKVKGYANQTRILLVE
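Purified LmPK (0.1 nM) with 0.5 mM PEP and 0.1 mM ADP in imidazole buffer pH 7.2 with MgCl2/KCl, 1 h at room temperature. ATP formed was read by luciferase luminescence and normalized to no-enzyme and uninhibited controls.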
RE007 growth inh: less growth of the S. pombe RE007 Vpr strain. 360,000 tested, 0.21% active. Potency, µM (top dose mostly 92.2 µM), for inactives: at the top dose activity change, negative = less growth, actives largely listed as inhibitors. S. pombe RE007 Vpr strain, BacTiter-Glo ATP luminescence, 24 h; active = well fitted falling curve with a large enough effect; inconclusive = small, poorly fitted or top-dose-only effect; inactive = no such curve, though single readings can be large or run the other way; also: potency is read from the fitted curve at half-maximal effect; % is scaled to controls: 0 for no effect and ±100 for the full control effect; nearly all actives have a fitted effect of over 50% in size
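Fission yeast RE007 carrying one integrated HIV-1 vpr copy, seeded at OD 0.01 in PMG+AL medium with 23 nL pinned compound. Grown 24 h at 30 degrees; viability read by BacTiter-Glo luminescence after 5 min.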
SARS PLpro yeast-2: Inhibits SARS-CoV PLP in yeast, hit validation | yeast expressing SARS-CoV PLpro, growth phenotype rescue | calls only | shares compounds with SARS PLpro yeast-1 | AID 652038 | 1,000 tested, 19% active; call rule not given here
* marks the source's active call; other numbers are inactive results. An excerpt weighted towards active compounds, which were near 3.3% of everything screened. Unless noted, calls follow the shape of the dose curve; as a rule, active = well fitted curve in the direction sought with a large enough effect; inconclusive = small, poorly fitted or top-dose-only effect, or another doubt; inactive = no such curve, though single readings can be large; an effect the other way counts as inactive or inconclusive.

For CCCNC(=O)C1CCC(Cn2c(=O)c3sccc3n(CC(=O)NCc3cccc(OC)c3OC)c2=O)CC1 (configuration not stated) the results were Tb PYK inh 5% and Sm TGR block -6%.
CCOc1ccc(NC(=O)CN(C)C(=O)c2cc(C)on2)cc1OCC was read as SARS PLpro yeast-1 1%, Tb PYK inh -3%, Sm TGR block 0% and RE007 growth inh -6%.
`CC1Cc2ccccc2N1c1nc(C2CC2)nc2c1nnn2Cc1ccccc1` (configuration not stated) gave SARS PLpro yeast-1 inconclusive, Tb PYK inh -5%, Sm TGR block -3%, NS1 inh -7%, LmPK inh 2%, RE007 growth inh -1% and SARS PLpro yeast-2 active.
For COc1cc(/C=C/C(=O)NC(C)C)ccc1OCc1ccccc1 the results were SARS PLpro yeast-1 inconclusive, Tb PYK inh 1%, Sm TGR block -12%, NS1 inh 12%, LmPK inh 1%, RE007 growth inh 5% and SARS PLpro yeast-2 active.
For O=C(Cc1ccccc1)Nc1c(C(=O)Nc2ccccc2F)oc2ccccc12 the results were Tb PYK inh -1% and Sm TGR block 0%.
NC(N)=NCCN=C(N)N was read as NS1 inh 1%.
Screening COc1ccc(NC(=O)CSc2nc(-c3ccco3)nc3cc(=O)[nH]n23)cc1Cl returned SARS PLpro yeast-1 -6%, Tb PYK inh -6%, Sm TGR block inconclusive, NS1 inh 2%, LmPK inh -1% and RE007 growth inh -5%.
Screening Oc1ccc(CN2CCN(c3ccccc3)CC2)c2cccnc12 returned SARS PLpro yeast-1 11µM*, Tb PYK inh 4%, Sm TGR block 1.4µM*, NS1 inh 6%, LmPK inh 3%, RE007 growth inh -12% and SARS PLpro yeast-2 inactive.
`CCCC(=O)Nc1ccc2nn(-c3ccc(CC)cc3)nc2c1` gave Tb PYK inh -2% and Sm TGR block -1%.
`N#C[C@H]1C[C@H]2C[C@@H]2N1C(=O)[C@@H](N)C12CC3CC(CC(O)(C3)C1)C2` gave Tb PYK inh -2%.
`COc1cccc(C2CC(=O)Nc3c2c(=O)n(C)c2nc4ccccc4n32)c1` (configuration not stated) gave Tb PYK inh 4% and Sm TGR block 1%.
For CC1(C)CC(=O)C(N=Nc2ccc(Br)cc2)=C(O)C1 the results were SARS PLpro yeast-1 1%, Tb PYK inh -1%, Sm TGR block -3%, NS1 inh 1%, LmPK inh 2% and RE007 growth inh 32%.
COc1ccccc1C(=O)NC(=S)Nc1ccc(NC(=O)c2cccs2)cc1 was read as SARS PLpro yeast-1 inconclusive, Tb PYK inh -9%, Sm TGR block -29%, NS1 inh 24%, LmPK inh 2%, RE007 growth inh 0% and SARS PLpro yeast-2 inactive.
CCOc1ccc(NC(=O)CCS(=O)(=O)c2cc3c4c(c2)CCN4C(=O)CC3)cc1 was read as Tb PYK inh -7% and Sm TGR block -5%.
`O=C(CN1C(=O)COc2ccc(S(=O)(=O)N3CCCCCC3)cc21)N1CCN(c2ccc(Cl)cc2)CC1` gave Tb PYK inh -1% and Sm TGR block 10%.
CCOc1ccc(CNC(=O)c2ccc(-c3nc(CS(=O)(=O)c4ccccc4)c(C)o3)cc2)cc1 was read as Tb PYK inh -6% and Sm TGR block -23%.

Screens as filed in PubChem BioAssay.
